Experimental data reported in PubChem BioAssay (EPA / NIEHS).
Where “and” joins values, the source holds several entries; their conditions need not be identical. Identical values can stand only once. Inconclusive results are not listed. Calls of active or inactive are those of the source. How the source made its calls, unless noted: active means hit-call score of the fitted dose curve at least 0.9, where 1 is the maximum; inconclusive means response in the unintended direction; inactive means score below 0.9.

Key:
[1] = CEETOX_H295R_ESTRONE: CeeTox H295R High-throughput Steroidogenesis Assay for Estrone (AID 2283441; active means hit-call score of the fitted dose curve at least 0.9, where 1 is the maximum; inactive means score below 0.9;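 further: estrone secreted into medium measured by LC-MS/MS after dansyl derivatization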); conditions: actives raise or lower the signal
In short: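 H295R cells; 48 h forskolin (10 uM) prestimulation; 48 h compound exposure, 0.1% DMSO final. Medium estrone: MTBE extraction, dansyl derivatization, HPLC-MS/MS. Bidirectional fit vs DMSO.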

[2] = CEETOX_H295R_PROG: CeeTox H295R High-throughput Steroidogenesis Assay for Progesterone (PROG) (AID 2283442; active means hit-call score of the fitted dose curve at least 0.9, where 1 is the maximum; inactive means score below 0.9;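 on AC50: human H295R adrenal cells primed with 10 µM forskolin before dosing; progesterone secreted into medium by H295R cells measured by HPLC-MS/MS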); conditions: actives raise or lower the signal
In short: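 Steps: seed H295R cells and let them adhere overnight; prime 48 h with 10 uM forskolin; dose with compound in DMSO at 0.1% final for 48 h; extract medium steroids with MTBE; measure progesterone by LC-MS/MS. MTT viability was run in the same wells.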

[3] = CEETOX_H295R_TESTO: CeeTox H295R High-throughput Steroidogenesis Assay for Testosterone (TESTO) (AID 2283457; active means hit-call score of the fitted dose curve at least 0.9, where 1 is the maximum; inactive means score below 0.9); conditions: actives raise or lower the signal
In short: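 H295R, passage ≤10, 48 h dosing; media extracted with MTBE → HPLC-MS/MS for testosterone; 7-pt standard curve sets LLOQ/ULOQ; bidirectional fit vs DMSO; MTT viability same wells.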

[4] = ATG_XTT_Cytotoxicity: Cytotoxicity Assessment in the Attagene TRANS-FACTORIAL HepG2 Assay (AID 2283584);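 on AC50: cells exposed to compound for 24 h before reading; active means loss of viability signal versus DMSO baseline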
In short: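 Cells: human HepG2, transiently transfected with MRTU reporter constructs. Exposure 24 h. Readout: XTT, cell number. Baseline/neg ctrl DMSO; loss-of-signal scored.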

[5] = test system: Thyroperoxidase (TPO), gene 54314; experiment: CCTE_Simmons_AUR_rTPO: CCTE's Amplex UltraRed Assay for Thyroperoxidase (TPO) Inhibition, Simmons Lab (AID 2283662);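 further: potency for loss of signal meaning inhibition of peroxidase activity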
In short: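 Rat thyroid microsomes (5 ug protein) were incubated with test compound (8 concentrations, 5 nM–87.5 uM final, 0.5% DMSO), 25 uM Amplex UltraRed and 300 uM H2O2 in 200 mM phosphate buffer for 30 min at 37C in the dark; fluorescence read at 544/590 nm.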

[6] = CCTE_Simmons_CellTiterGLO_HEK293T: Viability Assessment in CCTE's Assays for Thyroperoxidase (TPO) Inhibition, Simmons Lab (AID 2283665);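 on AC50: cells exposed to compound for 24 h before readout; actives reduce ATP signal below DMSO vehicle meaning cytotoxicity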
In short: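 Cytotoxicity counter-screen: human HEK293T cells in low-serum (1% FBS) medium receive test chemical, 5 nM to 87.5 uM final, for 24 h; ATP is quantified by luciferase luminescence.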

[7] = CEETOX_H295R_MTT_cell_viability: Viability Assessment in the CeeTox HT-H295R MTT Assay (AID 2283718; active means hit-call score of the fitted dose curve at least 0.9, where 1 is the maximum; inactive means score below 0.9)
In short: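 MTT reduction (0.5 mg/ml, 4 h at 37 C; absorbance at 570 and 650 nm) gave viability as background-corrected percent change versus controls. H295R cells had 48 h forskolin (10 uM) prestimulation, then 48 h chemical exposure at 0.1% DMSO.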

[8] = biological target: Luciferin 4-monooxygenase (Photinus pyralis) (UniProt P08659); experiment: CCTE_Simmons_QuantiLum_inhib_2: CCTE's Firefly Luciferase Inhibition Assay, Simmons Lab (AID 2283767)
In short: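 Counter-screen for nonspecific enzyme inhibition: purified firefly luciferase incubated 30 min at 37C with chemicals up to 87.5 uM final, then luminescence measured after luciferin/dATP injection; activity fitted against DMSO baseline.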

[9] = TOX21_p53_BLA_p2_viability: Viability Assessment in the Tox21 HCT-116 p53 Agonism Beta-lactamase Assay, Phase 2 (AID 2283591);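 further: compound exposure lasted 16 h at 37 °C; actives lower the ATP signal meaning cytotoxicity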
In short: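 Cytotoxicity readout: CellTiter-Glo ATP luminescence, 30 min at room temperature, after the beta-lactamase read. Cells were HCT116 exposed 16 h at 37C to compounds pin-transferred at 217-fold dilution from DMSO stocks.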

[10] = biological target: Cellular tumor antigen p53 (Homo sapiens) (UniProt P04637); experiment: TOX21_p53_BLA_p2_ratio: Tox21 HCT-116 p53 Agonism Beta-lactamase Assay, Ratio, Phase 2 (AID 2283592)
In short: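 HCT116 p53-bla; 4000 cells/well; 5 h pre-incubation; cpd in DMSO, 217-fold dilution; 16 h 37C/5% CO2; CCF4-AM 2 h RT; Ex 405, Em 460/530 ratio; DMSO = baseline; positive fitting direction.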

[11] = TOX21_p53_BLA_p3_viability: Viability Assessment in the Tox21 HCT-116 p53 Agonism Beta-lactamase Assay, Phase 3 (AID 2283593);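 further: cells exposed to compound for 16 h before reading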
In short: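 Cellular ATP was quantified by CellTiter-Glo luminescence, read after 30 min at room temperature. Beforehand, HCT116 cells (4000/well) received compound 5 h post-seeding, 217-fold diluted from DMSO, then incubated 16 h at 37C.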

[12] = biological target: Cellular tumor antigen p53 (Homo sapiens) (UniProt P04637); experiment: TOX21_p53_BLA_p3_ratio: Tox21 HCT-116 p53 Agonism Beta-lactamase Assay, Ratio, Phase 3 (AID 2283596)
In short: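 HCT116 p53-bla cells (4000/well) given compound in DMSO (217-fold dilution) after 5 h, incubated 16 h at 37C. CCF4-AM substrate 2 h at room temperature; 460/530 nm emission ratio, gain fitted against DMSO.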

[13] = TOX21_p53_BLA_p4_viability: Viability Assessment in the Tox21 HCT-116 p53 Agonism Beta-lactamase Assay, Phase 4 (AID 2283597);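 further: hits lower the luminescence signal meaning cytotoxicity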
In short: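 Cells plated, 5 h pre-incubation; DMSO compounds pinned (217-fold dilution); 16 h, 37C/5% CO2; CCF4-AM 2 h RT; CellTiter-Glo 30 min RT; luminescence read.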

[14] = biological target: Cellular tumor antigen p53 (Homo sapiens) (UniProt P04637); experiment: TOX21_p53_BLA_p5_ratio: Tox21 HCT-116 p53 Agonism Beta-lactamase Assay, Ratio, Phase 5 (AID 2283599)
In short: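 Beta-lactamase reporter ratio (blue 460 nm over green 530 nm, 405 nm excitation) after 2 h CCF4-AM loading, in HCT-116 cells exposed 16 h at 37 C to compounds pinned at 217-fold dilution. Increases relative to DMSO baseline scored.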

[15] = biological target: Cellular tumor antigen p53 (Homo sapiens) (UniProt P04637); experiment: TOX21_p53_BLA_p4_ratio: Tox21 HCT-116 p53 Agonism Beta-lactamase Assay, Ratio, Phase 4 (AID 2283601)
In short: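 Signal is the blue/green (460nm/530nm) ratio of cleaved versus uncleaved CCF4-AM substrate, read after 2 h substrate loading. Cells were HCT116 carrying the p53-responsive beta-lactamase reporter, dosed 16 h at 37C, 5% CO2; CellTiter-Glo measured in parallel.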

[16] = test system: chicken Androgen Receptor (AR), gene 422165; experiment: ATG_chAR_XSP1: Attagene TRANS-FACTORIAL Multi-Species (XSP1) HepG2 Assay for chicken Androgen Receptor (AR) (AID 2283768)
In short: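 HepG2 cells transiently transfected with multiplexed GAL4-UAS reporter units expressing chimeric chicken AR-Gal4; 3 nM 6-alpha-fluorotestosterone for partial AR stimulation; 24 h after dosing, reporter mRNA by RT-PCR and capillary electrophoresis, gain-of-signal versus DMSO.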

[17] = test system: frog Androgen Receptor (AR), gene 399456; experiment: ATG_frAR_XSP1: Attagene TRANS-FACTORIAL Multi-Species (XSP1) HepG2 Assay for frog Androgen Receptor (AR) (AID 2283770)
[18] = test system: zebrafish Androgen Receptor (AR), gene 100005148; experiment: ATG_zfAR_XSP1: Attagene TRANS-FACTORIAL Multi-Species (XSP1) HepG2 Assay for zebrafish Androgen Receptor (AR) (AID 2283771)
In short: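 HepG2 cells were transiently transfected with a zebrafish AR-GAL4 reporter system and partially stimulated with 3 nM 6-alpha-fluorotestosterone. Reporter mRNA was measured after 24 h dosing by RT-PCR with capillary electrophoresis, and gain-of-signal was fitted relative to DMSO.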

[19] = TOX21_p53_BLA_p5_viability: Viability Assessment in the Tox21 HCT-116 p53 Agonism Beta-lactamase Assay, Phase 5 (AID 2283600)
In short: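 4000 cells/well; 5 h pre-incubation; DMSO compounds pin-transferred, 217-fold dilution; 16 h, 37C/5% CO2; CCF4-AM 2 h RT; CellTiter-Glo 30 min RT; luminescence.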

Cellular tumor antigen p53 (Homo sapiens), sequence (P04637 whole entry, looked up): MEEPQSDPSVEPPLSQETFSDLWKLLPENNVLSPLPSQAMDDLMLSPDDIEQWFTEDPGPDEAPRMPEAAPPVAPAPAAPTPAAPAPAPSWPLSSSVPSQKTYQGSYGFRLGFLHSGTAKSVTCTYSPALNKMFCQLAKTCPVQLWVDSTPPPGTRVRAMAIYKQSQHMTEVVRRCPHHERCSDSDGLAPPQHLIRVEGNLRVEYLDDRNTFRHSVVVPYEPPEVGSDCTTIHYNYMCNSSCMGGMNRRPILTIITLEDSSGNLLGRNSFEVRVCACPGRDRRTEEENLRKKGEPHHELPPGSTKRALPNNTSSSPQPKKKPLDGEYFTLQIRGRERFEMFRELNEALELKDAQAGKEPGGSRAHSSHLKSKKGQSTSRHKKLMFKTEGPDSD
Luciferin 4-monooxygenase (Photinus pyralis), sequence (P08659 whole entry, looked up): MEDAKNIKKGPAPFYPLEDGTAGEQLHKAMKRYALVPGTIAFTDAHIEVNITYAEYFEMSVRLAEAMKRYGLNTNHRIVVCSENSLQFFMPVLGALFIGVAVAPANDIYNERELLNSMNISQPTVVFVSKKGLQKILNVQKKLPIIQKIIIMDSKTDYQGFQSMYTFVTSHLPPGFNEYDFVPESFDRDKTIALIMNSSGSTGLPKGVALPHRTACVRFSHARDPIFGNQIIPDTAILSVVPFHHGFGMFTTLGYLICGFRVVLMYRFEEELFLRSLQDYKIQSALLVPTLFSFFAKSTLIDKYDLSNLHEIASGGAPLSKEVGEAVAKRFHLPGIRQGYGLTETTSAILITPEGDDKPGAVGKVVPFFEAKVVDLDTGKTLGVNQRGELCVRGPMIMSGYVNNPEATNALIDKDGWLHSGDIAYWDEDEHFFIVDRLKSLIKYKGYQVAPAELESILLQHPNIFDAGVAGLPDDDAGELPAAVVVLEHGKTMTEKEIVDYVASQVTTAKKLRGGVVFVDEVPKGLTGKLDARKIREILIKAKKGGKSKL

Structure (SMILES): CCCCCCCCCCCCC[N+](C)(C)Cc1ccccc1
- outcome [1]: inactive
- AC50 [2]: 0.159 µM (active)
- outcome [3]: inactive
- AC50 [4]: 31.7 µM (active)
- AC50 [5]: 25.5 µM (active)
- AC50 [6]: 9.42 µM (active)
- outcome [7]: inactive
- outcome [8]: inactive

Structure (SMILES): N#Cc1ccccc1O
- outcome [2]: inactive
- outcome [4]: inactive
- outcome [7]: inactive

Structure (SMILES): Oc1ccc2c(c1)CCC2
- outcome [1]: inactive
- outcome [3]: inactive
- outcome [4]: inactive
- outcome [7]: inactive

Structure (SMILES): CC(=O)C=O
- outcome [4]: inactive

Structure (SMILES): CCN(CC)c1ccc(C=O)cc1
- outcome [1]: inactive
- outcome [2]: inactive
- outcome [3]: inactive
- outcome [4]: inactive
- outcome [7]: inactive

Structure (SMILES): O=C(Cl)c1ccc(Cl)cc1Cl
- outcome [4]: inactive

Structure (SMILES): C=C(C)CCCC
- outcome [4]: inactive

Structure (SMILES): O=C(c1ccccc1)c1ccc(O)cc1O
- outcome [4]: inactive
- outcome [9]: inactive
- outcome [10]: inactive
- outcome [11]: inactive
- outcome [12]: inactive
- outcome [13]: inactive
- outcome [14]: inactive
- outcome [15]: inactive
- AC50 [5]: 6.04 µM (active) and 5.41 µM (active)
- outcome [6]: inactive
- outcome [8]: inactive
- AC50 [16]: 1.98 µM (active)
- AC50 [17]: 3.28 µM (active)
- outcome [18]: inactive

Structure (SMILES): O=C=Nc1cccc2c(N=C=O)cccc12
- outcome [4]: inactive

Structure (SMILES): CCOC(C=C(C)CCC=C(C)C)OCC
- outcome [4]: inactive

Structure (SMILES): O=C1C=CC(=O)N1c1ccc(Cc2ccc(N3C(=O)C=CC3=O)cc2)cc1
- AC50 [4]: 157 µM (active)
- AC50 [9]: 71 µM (active)
- AC50 [10]: 29.1 µM (active)
- outcome [11]: inactive
- outcome [12]: inactive
- AC50 [13]: 75.2 µM (active)
- AC50 [14]: 74.4 µM (active)
- AC50 [19]: 86.3 µM (active)
- AC50 [15]: 68 µM (active)

Structure (SMILES): CCCC(=O)OCC(COC(=O)CCC)OC(=O)CCC
- outcome [4]: inactive

Structure (SMILES): CC(C)(C)c1cc(CCC(=O)OCC(COC(=O)CCc2cc(C(C)(C)C)c(O)c(C(C)(C)C)c2)(COC(=O)CCc2cc(C(C)(C)C)c(O)c(C(C)(C)C)c2)COC(=O)CCc2cc(C(C)(C)C)c(O)c(C(C)(C)C)c2)cc(C(C)(C)C)c1O
- outcome [4]: inactive

Structure (SMILES): Cc1ccc([N+](=O)[O-])c(C)c1
- outcome [4]: inactive
- outcome [9]: inactive
- outcome [10]: inactive
- outcome [11]: inactive
- outcome [12]: inactive
- outcome [14]: inactive
- outcome [19]: inactive
- outcome [15]: inactive

Structure (SMILES): CCc1cccc(C)c1N(C(=O)C(=O)O)C(C)COC (stereo not given)
- outcome [4]: inactive

Structure (SMILES): OCCCCl
- outcome [4]: inactive
